Measured values reported in PubChem BioAssay (NCI).
This is part of a sample that, as a whole, favours compounds with a hit. Of some 83,000 tested, about 20% had one in any assay.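 Cell lines were cultured in 96-well plates, exposed to a single compound concentration, and assessed for percent growth 48 hours later.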 The source made the active and inactive calls.

These molecules were tested on NCI-H460 lung (assay: NCI-60 one-dose screen, 48 h (100 = growth as untreated, 0 = no growth, -100 = all killed)). Conditions: 10 µM unless noted.
Procedure: Growth inhibition of the NCI-H460 human Non-Small Cell Lung tumor cell line is measured as a screen for anti-cancer activity. Cells are grown in 96 well plates and exposed to the test compound for 48 hours. Compounds are tested at a single concentration, which is 10^-5 M for most compounds. The reported endpoint is percent growth (GI% or GIPRCNT), where numbers from 0 - 100% represent growth inhibition, and numbers from -100% - 0 represent cell death. For example, a value of 40 represents 60% growth inhibition. A value of 0 means no net growth occurred over the course of the experiment. A value of -40 indicates 40% of cells at the beginning of the experiment died by the end of the experiment. A value of -100 means all cells are dead at the end of the experiment.
NCI-60 Human Tumor Cell Lines Screen was performed using the standard one-dose NCI protocol, which is described in more detail at https://dtp.cancer.gov/discovery_development/nci-60/default.htm.
Compounds with GIPRCNT values below 10 were considered active. Activity score was based on GIPRCNT using the following formula: […]
Score is 0 for GIPRCNT values of 100 or above, 50 for GIPRCNT values of 0, and 100 for GIPRCNT values of -100.

Q: Which growth does the source give for CC(C)N1CCN(Cc2ccc3c(NNC(=O)c4ccccc4)nc4cc(F)ccc4n23)CC1 here?
A: 3.96% (active)

Q: For O=C1Nc2ccc(I)cc2C1=O, which growth is on record?
A: 107% (inactive)

Q: Which growth does the source give for CS(=O)(=O)C1=CN(CCO)C(=O)N2CCCN=C12 here?
A: 102% (inactive)

Q: For CC(=O)Cc1nsc(NC(=O)c2cc(-c3cc(Cl)cc(Cl)c3)oc2C)n1, which growth is on record?
A: 103% (inactive)

Q: For O=C(CCc1nnc(Cn2cnc3nc[nH]c3c2=O)o1)c1nc2ncccc2[nH]1, which growth is on record?
A: 105% (inactive)

Q: Which growth does the source give for CC(O)c1cnc(/C=C2\SC(=S)N(Cc3ccccc3)C2=O)s1 (stereo not given) here?
A: 96.8% (inactive)

Q: COc1cc2c(c(OC)c1OC)C(=O)CC(c1cccc(NC(=O)c3ccc(Br)cc3)c1)O2 (stereo not given) was tested. Which growth did it give?
A: 57% (inactive)

Q: How did the growth turn out when CC1=Nc2cnc(Nc3ccc(OCCN4CCCCC4)cc3)nc2Nc2ccccc21 was run?
A: 61.6% (inactive)

Q: With O=C1c2cccc3cccc(c23)C(=O)N1N1C(=O)c2cccc3c(N4CCOCC4)ccc(c23)C1=O as the molecule, how does the growth read?
A: 101% (inactive)

Q: Which growth does the source give for CC(C)(C)n1cc(-c2ccnc(NCCCNS(=O)(=O)c3ccc(F)cc3)c2)c(-c2cccc(F)c2)n1 here?
A: 36.1% (inactive)

Q: How did the growth turn out when O=[N+]([O-])c1ccc(S(=O)(=O)N2CCN(C3=NS(=O)(=O)c4ccccc4N3c3ccccc3)CC2)cc1 was run?
A: 115% (inactive)

Q: Which growth does the source give for O=C(Cn1cc(CN2CCCCCC2)nn1)Nc1ccc2c(ccn2Cc2ccccc2)c1 here?
A: 102% (inactive)

Q: How did the growth turn out when C#CCOc1cccc(Nc2ncnc3c(NC(=O)C=C)cccc23)c1 was run?
A: 12.8% (inactive)

Q: How did the growth turn out when CCc1nc2c(=O)[nH]cnc2o1 was run?
A: 105% (inactive)

Q: CCOC(=O)c1ccc2[nH]c(O)c(C(=Nc3ccc(N(C)C(=O)CN4CCN(C)CC4)cc3)c3ccccc3)c2c1 was tested. Which growth did it give?
A: -27.1% (active)

Q: For C=C(C)[C@@H]1CC[C@]2(C(=O)NCCNCCN)CC[C@]3(C)[C@H](CC[C@@H]4[C@@]5(C)C/C(=C/c6ccncc6)C(=O)C(C)(C)[C@@H]5CC[C@]43C)[C@@H]12, which growth is on record?
A: 99.2% (inactive)

Q: For COC(=O)c1cc(-c2ccc(OC)cc2)[nH]c1N/N=C/c1c(Cl)cccc1Cl, which growth is on record?
A: -9.38% (active)

Q: With Brc1ccc(-n2cc(-c3nn[nH]n3)c(-c3cccs3)n2)cc1 as the molecule, how does the growth read?
A: 105% (inactive)

Q: How did the growth turn out when Nc1c(C(=O)Nc2ccccc2Cl)sc2nc3c(cc12)C(O)CCC3 (stereo not given) was run?
A: 24.5% (inactive)

Q: For Cc1nc(N2CCOCC2)sc1S(N)(=O)=O, which growth is on record?
A: 102% (inactive)

Q: With CN(C)CC(=O)Nc1ccc2ncnc(Nc3ccc(Oc4cccc(C(F)(F)F)c4)c(Cl)c3)c2c1 as the molecule, how does the growth read?
A: 8.52% (active)

Q: For Cc1ccccc1Cn1cnc2ccc(-c3cc(NC(=O)c4ccc(NC5CCN(C)CC5)cc4)n[nH]3)cc21, which growth is on record?
A: 91.9% (inactive)

Q: With CCCCN[C@H]1CC[C@@]2(C)[C@@H](CC[C@@]3(C)[C@H]2[C@H](O)C[C@H]2/C(=C(\CCC=C(C)C)C(=O)OC)[C@@H](OC(C)=O)C[C@@]23C)[C@@H]1C as the molecule, how does the growth read?
A: 100% (inactive)

Q: Which growth does the source give for COC(C(=O)[C@@H](O)[C@@H](C)O)[C@@H]1Cc2cc3cc(O[C@H]4C[C@@H](O[C@H]5C[C@@H](O)[C@H](O)C(C)O5)[C@H](O)C(C)O4)c(C)c(O)c3c(O)c2C(=O)[C@H]1O[C@H]1C[C@@H](O[C@H]2C[C@@H](O[C@H]3C[C@@H](O)[C@H](OC)C(C)O3)[C@@H](O)C(C)O2)[C@H](O)C(C)O1 (stereo not given in full) here?
A: 9.27% (active)

Q: Which growth does the source give for COc1ccc2c(O)c(/C=C3\N=Nc4ccccc43)oc2c1C[C@@H]1CCNC[C@H]1F here?
A: 11.2% (inactive)

Q: Cc1cccnc1NC(=S)Nc1ncccc1C was tested. Which growth did it give?
A: 107% (inactive)

Q: O=C(N/N=C/c1ccc(F)cc1)c1ccc(C(F)(F)F)nc1Nc1cccc(C(F)(F)F)c1 was tested. Which growth did it give?
A: -17.7% (active)

Q: With CC(C)c1ccc(COCc2cc(CN3CCCC3)c(O)c3ncccc23)cc1 as the molecule, how does the growth read?
A: -40.8% (active)

Q: O=C1/C(=C\c2cn(-c3ccccc3)nc2-c2ccc(-c3cccs3)cc2)CCc2ccccc21 was tested. Which growth did it give?
A: 47.1% (inactive)

Q: For COc1ccc(-c2cn(-c3cc(OC)c(OC)c(OC)c3)c(=O)n2C(C)=O)cc1, which growth is on record?
A: 106% (inactive)

Q: N#Cc1nc(-c2ccccc2)oc1S(=O)(=O)N1CCOCC1 was tested. Which growth did it give?
A: 109% (inactive)

Q: With Cc1oc(-c2ccc(Cl)cc2)nc1/C=C/C(=O)c1ccccc1 as the molecule, how does the growth read?
A: 103% (inactive)

Q: With CCOC(=O)C(=Cc1cccc(Cl)c1)C(=O)OCC as the molecule, how does the growth read?
A: 74.4% (inactive)

Q: How did the growth turn out when O=CC1(C2(C=O)c3ccccc3-c3ccccc32)c2ccccc2-c2ccccc21 was run?
A: -46.9% (active)

Q: Which growth does the source give for CN(CCOc1ccc(C#N)cc1)CCOc1ccc(C#N)cc1 here?
A: 120% (inactive)

Q: C=C(C)[C@@H]1CC[C@]2(C(=O)OC)CC[C@]3(C)[C@H](CC[C@@H]4[C@@]5(C)C/C(=C/NC(N)=S)C(=O)C(C)(C)[C@@H]5CC[C@]43C)[C@@H]12 was tested. Which growth did it give?
A: 88.9% (inactive)

Q: How did the growth turn out when CC1(C)CCC(S(=O)(=O)c2ccc3c(c2)/C(=N\O)c2cc(S(=O)(=O)N4CCC(O)(c5cccc(C(F)(F)F)c5)CC4)ccc2-3)CC1 was run?
A: -84.5% (active)

Q: CC[C@]12C=CCN3CC[C@@]4(c5cc(NC(=O)CCC(=O)OCc6cn(Cc7ccc(F)cc7)nn6)c(OC)cc5N(C)[C@H]4[C@@](O)(C(=O)OC)[C@@H]1OC(C)=O)[C@@H]32 was tested. Which growth did it give?
A: 106% (inactive)

Q: With N=C(N)c1ccc(-c2ccc(-c3ccc(F)cc3)o2)o1 as the molecule, how does the growth read?
A: -13.7% (active)

Q: For COC(=O)c1c2c(c[n+]([O-])c1C)C(=O)C(NCc1ccccc1)=CC2=O, which growth is on record?
A: -30.3% (active)
